Compound activity deposited in PubChem BioAssay by several laboratories.
The list is not random: actives were taken first. Their share in the collection is about 22%.
CYP2C19 act – activators of human cytochrome P450 2C19. P33261. 96,000 tested, under 10 active. AID 1025. recombinant CYP2C19, luciferin-H EGE luminescence; hits give high values; 0 = fully inhibited enzyme, 1 = untreated enzyme. activation factor at 5 µM;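 active = activation factor of at least 2 at 5 µM in the primary screen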;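 also: 0 = wells with 2.5 mM tranylcypromine and 1 = vehicle-only wells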
Target sequence (P33261 whole entry, looked up): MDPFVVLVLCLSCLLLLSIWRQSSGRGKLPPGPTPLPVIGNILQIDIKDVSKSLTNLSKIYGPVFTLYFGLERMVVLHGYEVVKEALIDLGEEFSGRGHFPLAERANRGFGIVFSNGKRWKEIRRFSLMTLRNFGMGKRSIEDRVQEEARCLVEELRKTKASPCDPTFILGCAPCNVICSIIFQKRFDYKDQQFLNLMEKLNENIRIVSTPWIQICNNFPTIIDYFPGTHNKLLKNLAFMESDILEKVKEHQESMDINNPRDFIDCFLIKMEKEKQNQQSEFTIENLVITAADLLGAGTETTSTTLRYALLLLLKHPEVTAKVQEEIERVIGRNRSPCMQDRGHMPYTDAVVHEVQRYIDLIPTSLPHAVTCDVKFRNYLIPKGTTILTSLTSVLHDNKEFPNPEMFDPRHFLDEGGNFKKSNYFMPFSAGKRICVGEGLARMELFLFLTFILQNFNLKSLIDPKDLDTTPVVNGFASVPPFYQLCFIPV
CYP2C9 inh – inhibitors of human CYP2C9; P11712; CYP2C9 Supersomes, luciferin-H conversion, luminescence; inhibition, % at 5 µM; 96,000 tested, 20% active;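 active = blocking of liver enzyme CYP2C9 beyond about 50% at 5 µM, limit read from the data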
CYP2C9 activ – CYP2C9 (human) activation | P11712 | recombinant CYP2C9, luciferin-H conversion, luminescence; hits give high values; factor 1 = untreated enzyme, 0 = blocked | activation factor at 5 µM | 96,000 tested, 1.4% active | AID 1024;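 active = activation factor of 2 or more for CYP2C9 at a 5 µM dose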;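 also: 0 = sulfaphenazole-blocked wells and 1 = vehicle-only wells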
Measles CPE – protection of cells from measles virus; 140,000 tested, 1.5% active; Measles virus-infected cells, CPE protection, absorbance; protection (pct of control), % at 4 µM; AID 841; in the data active = protection mostly above about 24%, no sharp cut-off; inactive = mostly below about 26%
CYP2C19 inh – inhibitors of human CYP2C19 | P33261 | CYP2C19 Supersomes, luciferin-H EGE luminescence, 30 min | inhibition, % at 5 µM | 96,000 tested, 21% active;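 active = CYP2C19 inhibition above a set limit at 5 µM in the primary screen, cut at about 50% in these data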;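 also: plate controls were negative control wells for no effect and 2.5 mM tranylcypromine positive control for full effect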
The depositor's hits bear a star; . = no result given.

SMILES	CYP2C19 act	CYP2C9 inh	CYP2C9 activ	Measles CPE	CYP2C19 inh
Cc1cc(-c2nn3c(-c4ccccc4)nnc3s2)c2ccccc2n1	0.2	32	0.7	4	79*
COc1ccc(/C=N/NC(=O)CC2N=C(Cc3ccccc3)NNC2=O)cc1OC (configuration not stated)	.	.	.	28*	.
CCn1c(SCC(=O)Nc2cc(C)on2)nnc1-c1cccnc1	0.7	9	0.9	22	31
O=C1CSC(c2ccccc2F)N1CCN1CCCCC1 (configuration not stated)	0.6	-11	1.1	22	43
CCCCNC(=O)c1onc(CSc2ccc(C)c(C)c2)c1C(=O)O	0.9	83*	0.2	7	14
CC(C)C(C(=O)Nc1ccc(N2CCOCC2)cc1)N1C(=O)c2ccccc2C1=O (configuration not stated)	0.8	16	0.8	5	23
Cc1ccccc1OCCNc1cc(N2CCCCC2)ccc1[N+](=O)[O-]	0.1	95*	0.1	9	89*
CCN1C(=O)c2cccc3c(NC(=O)c4ccccc4)ccc1c23	.	.	.	24	.
COc1cc(C(=O)Oc2ccccc2/C=N/NC(=O)c2ccc(C)cc2)cc(OC)c1OC	0.7	59*	0.4	2	33
COc1ccc(N2CCN(C(CNC(=O)C(=O)NCCc3c[nH]c4ccccc34)c3ccco3)CC2)cc1 (configuration not stated)	.	.	.	15	.
Brc1ccc(CSc2nnc(-c3ccccn3)n2Cc2ccco2)cc1	0.5	87*	0.1	-1	48
c1ccc(COc2ccc(OCCCn3cncn3)cc2)cc1	0.1	96*	0	30*	94*
O=C(NC(C(=O)c1ccccc1)N1CCOCC1)c1cccs1 (configuration not stated)	0.1	96*	0	17	94*
C=CCn1c(SC(C)C(=O)NCc2ccc3c(c2)OCO3)nnc1C1CCCCC1 (configuration not stated)	0.4	57*	0.4	16	56*
O=C(/C=C/c1ccccc1)NC(NC(=S)Nc1ccc(Cl)cc1Cl)C(Cl)(Cl)Cl (configuration not stated)	.	.	.	15	.
Cc1ccc(NC(=O)c2c(C(F)(F)F)nn(C)c2SCc2cccc(C(F)(F)F)c2)cc1C	0.5	92*	0.1	7	46
CC1CCc2nc(NC(=O)CN3CCN(Cc4ccc5c(c4)OCO5)CC3)sc2C1 (configuration not stated)	0.3	76*	0.2	9	72*
CC(=O)Nc1ccc2c(c1)C(=O)N(c1ccc(C)cc1)C2=O	0.8	38	0.6	10	18
CN(C)c1ccc(NC(=O)CN2CCC(N3CCCCC3)CC2)cc1	1.1	-20	1.2	4	-10
CCOC(=O)c1c(C)[nH]c(C(=O)Cn2nnc(-c3ccccc3)n2)c1C	0.4	48	0.5	11	59*
CC(=O)CSc1nnc(NC(=O)CCc2ccccc2)s1	0.8	29	0.7	3	21
O=C(O)CCC(=O)NNC(=O)c1cccc(Br)c1	.	.	.	59*	.
Cc1cccc(-c2nc(CSCC(=O)N3CCN(Cc4ccc5c(c4)OCO5)CC3)c(C)o2)c1	0.3	16	0.8	6	70*
c1ccc(COc2ccc(OCCN3CCCCC3)cc2)cc1	.	.	.	2	.
CCCNC(=O)CC1C(=O)N(Cc2ccccc2)C(C)c2nc3ccccc3n21 (configuration not stated)	0.3	10	0.9	16	67*
SMILES	CYP2C19 act	CYP2C9 inh	CYP2C9 activ	Measles CPE	CYP2C19 inh
COc1c(F)c(F)c(C(=O)Nc2ccc(N3CCN(Cc4ccccc4)CC3)cc2)c(F)c1F	1.2	57*	0.4	6	-22
CCS(=O)(=O)CCSc1nc2ccccc2o1	1	15	0.8	1	4
CC(C)OC(=O)[C@H]1[C@H](c2ccc(Cl)cc2)[C@@](C#N)(C(N)=O)[C@@H]2C=CC(C(N)=O)=CN21	0.8	-3	1	13	25
O=C(Nc1ccc(Cl)cc1)ON=C1CCCC1	.	.	.	26	.
COc1ccc(S(=O)(=O)Nc2nc3ccccc3s2)cc1OC	0.7	62*	0.4	6	25
O=C(CSc1nc(-c2ccccc2)c(-c2ccccc2)[nH]1)NCCN1C(=O)CSC1=O	0.4	34	0.7	23	63*
O=C(COC(=O)c1ccc(N2CCCC2=O)cc1)NCc1ccco1	1	14	0.9	4	-3
C[N+]1(CC(=O)OCCCc2ccccc2)CCOCC1	0.9	12	0.9	6	7
OC(c1ccc(Cl)cc1)c1nnc(-c2ccccc2)o1 (configuration not stated)	0	88*	0.1	36	100*
CC(C)(C)NC(=S)NCc1ccc2c(c1)OCO2	.	.	.	7	.
CC(C)(C)NC(=O)COC(=O)Cc1ccc(Cl)cc1	0.7	-9	1.1	17	30
O=C1C2C3C=CC([C@@H]2C(=O)N1C1CC1)[C@H]1C(=O)N(C2CC2)C(=O)C31 (some centres not stated)	0.9	-1	1	21	8
CCOC(=O)c1c(NC(=O)Cc2cccs2)sc2c1CCCC2	0.9	43	0.6	18	10
CC(C)Cc1[nH]c(=O)c(C#N)c2c1COC(C)(C)C2	0.5	-10	1.1	9	46
CC(=O)N1CCc2cc(S(=O)(=O)CCC(=O)N3CCN(C(=O)c4ccco4)CC3)ccc21	.	.	.	7	.
COC(=O)C1=C(C)NC(=O)NC1c1ccc(OCC(=O)N2CCCCC2)cc1 (configuration not stated)	1.1	11	0.9	13	-9
Cc1ccc(N/C=C/C(=O)C(C)(C)C)c(O)c1	0.9	39	0.6	7	14
Cc1ccc(C)c(S(=O)(=O)N2CCN(C(C)C(=O)Nc3ccccc3-c3ccccc3)CC2)c1 (configuration not stated)	.	.	.	8	.
Cc1ccc(-n2c(C)cc(/C=N/NC(=O)c3ccc(CN4CCOCC4)cc3)c2C)cc1	1	30	0.7	71*	-1
COc1ccc(C(=O)N2CCSC2=S)cc1OC	1	-112	2.1*	9	3
Cc1ccc(CNc2oc(-c3cccs3)nc2C#N)cc1	0.9	78*	0.2	5	15
COCCCn1[nH]c2c3c(ccc2c1=O)C(=O)c1ccccc1C3=O	0.9	64*	0.4	20	5
O=C(CN1CCN(Cc2ccccc2)C1=O)NCc1ccc(Cl)cc1	0.8	12	0.9	5	16
[O-][n+]1c2ccc3nonc3c2nn1-c1ccccc1Cl	0.6	20	0.8	9	43
CC(=O)N1CCc2cc(S(=O)(=O)NCCN3CCC(C)CC3)ccc21	0.5	3	1	38*	51*
SMILES	CYP2C19 act	CYP2C9 inh	CYP2C9 activ	Measles CPE	CYP2C19 inh
COCC(=O)NC1CCN(C(=O)NCc2ccccc2)CC1	1	-6	1.1	1	0
Cc1ccc(C2(C)NC(=O)N(CC(=O)Nc3cc(S(=O)(=O)N4CCOCC4)ccc3C)C2=O)cc1 (configuration not stated)	.	.	.	5	.
Cc1ccc(-c2noc(CSc3nnc(CCc4ccccc4)n3-c3ccccc3)n2)cc1	0.2	76*	0.2	2	83*
CC1C(c2ccccc2)N(C)C(c2ccccc2)CC1(O)c1ccccc1 (configuration not stated)	0.3	24	0.8	11	65*
COC(=O)c1ccc(C2C(C(=O)OCC(C)C)=C(C)N=C3SCCC(=O)N32)cc1 (configuration not stated)	0.2	62*	0.4	5	76*
CC(C)Nc1nc(NC(C)(C)C)nc(Oc2ccc(=O)n(-c3ccccc3)n2)n1	0.9	11	0.9	28	6
O=C(CSc1nnnn1C1CCCCC1)Nc1ccc2c(c1)OCO2	0.8	53*	0.5	12	25
CC1CN(CCc2ccccc2)c2nc3c(c(=O)[nH]c(=O)n3C)n2C1 (configuration not stated)	0.3	57*	0.4	3	74*
